Inconclusive results are not listed. The source made the active and inactive calls. Unless noted, calls come from the whole dose curve; as a rule, active = well fitted curve in the direction sought with a large enough effect in the repeat runs; inconclusive = weak or mixed curves; inactive = no such curve, though single readings can be large; an effect the other way counts as inactive or inconclusive.

Here are results for 15 compounds from PubChem BioAssay (Tox21).

The nature of experiment [1]: A CellTox Green Cytotoxicity Assay to monitor cytotoxicity in HepG2 cells - 0 hour (AID 1224882). Note: nearly all actives have a fitted effect of over 35% in size. In a few lines: (§1)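 Real-time, homogeneous cytotoxicity readout: dead-cell DNA staining by CellTox Green in HepG2 monolayers, fluorescence measured at timed intervals up to 40 h of continuous compound exposure.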
The nature of experiment [2]: A CellTox Green Cytotoxicity Assay to monitor cytotoxicity in HepG2 cells - 32 hour (AID 1224883). Note: nearly all actives have a fitted effect of over 50% in size. Note: potency is the fitted concentration of half-maximal effect. In a few lines: as §1
The nature of experiment [3]: qHTS RealTime-Glo MT Cell Viability Assay in HepG2 cells - 16 hour (AID 1224885). Note: nearly all actives have a fitted effect of over 50% in size. Note: potency is the fitted concentration of half-maximal effect. Put shortly: (§2)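 qHTS, HepG2, 600 cells/well, RealTime-Glo (NanoLuc + prosubstrate) added with cells; 5 h preincubation; DMSO compound addition; 37 C; luminescence at 0/8/16/24/32/40 h.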
For orientation: Quantitative high-throughput screening tests each substance at several concentrations.

The nature of experiment [4]: qHTS RealTime-Glo MT Cell Viability Assay in HEK293 cells - 8 hour (AID 1224887). Note: nearly all actives have a fitted effect of over 50% in size. Note: potency is the fitted concentration of half-maximal effect. In a few lines: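 Nonlytic bioluminescent viability monitoring. HEK293 at 600 cells/well with reagent; 5 h settle; compound transfer by pintool; plates held at 37 C and read at set time points.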
Experiment [5] is described as follows: A CellTox Green Cytotoxicity Assay to monitor cytotoxicity in HEK293 cells - 16 hour (AID 1224888). Note: nearly all actives have a fitted effect of over 35% in size. Put shortly:
(§3)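 Cytotoxicity was tracked continuously in HEK293 cells by a DNA-binding dye excluded from viable cells. Compounds were transferred in DMSO 5 h after seeding; fluorescence was recorded at intervals up to 40 h.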

The nature of experiment [6]: qHTS RealTime-Glo MT Cell Viability Assay in HepG2 cells - 0 hour (AID 1224889). Note: nearly all actives have a fitted effect of over 50% in size. Put shortly: as §2
The nature of experiment [7]: A CellTox Green Cytotoxicity Assay to monitor cytotoxicity in HepG2 cells - 8 hour (AID 1224890). Note: nearly all actives have a fitted effect of over 45% in size. Put shortly: as §1
Experiment [8] can be described thus: qHTS assay to identify small molecule antagonists of the estrogen receptor alpha (ER-alpha) signaling pathway using the BG1 cell line in the presence of 0.1 nM 17-beta-estradiol - cell viability counter screen (AID 1259241). Note: nearly all actives have a fitted effect of over 40% in size. Note: potency is the fitted concentration of half-maximal effect. Put shortly:
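The cell line endogenously expresses full-length ER-alpha and carries four EREs driving luciferase. Cells are cultured 5 days hormone-free, treated 22 hr with compounds and 0.1 nM estradiol, then viability is read by fluorescence.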

Experiment [9] in a line: qHTS assay to identify small molecule antagonists of the androgen receptor (AR) signaling pathway using the MDA cell line in the presence of 0.5 nM R1881 - cell viability counter screen (AID 1259242). Note: nearly all actives have a fitted effect of over 45% in size. Note: potency is the fitted concentration of half-maximal effect. In a few lines:
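Cytotoxicity toward MDA-kb2 cells is measured by CellTiter-Fluor live-cell protease fluorescence after 16 hr compound exposure at 37C in the presence of 0.5 nM R1881 stimulator.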

The target in experiment [10] is Estrogen receptor (Homo sapiens) (UniProt P03372). Nature of the experiment: qHTS assay to identify small molecule antagonists of the estrogen receptor alpha (ER-alpha) signaling pathway using the BG1 cell line in the presence of 0.1 nM 17-beta-estradiol (AID 1259244). Note: nearly all actives have a fitted effect of over 50% in size. Put shortly:
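After 5 days in hormone-depleted medium (charcoal-stripped serum, no phenol red), VM7Luc4E2 cells were seeded, incubated 24 h, then co-treated with compound and 0.1 nM (final) estradiol for 22 h before luminescence detection.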

The nature of experiment [11]: qHTS assay to identify small molecule phospholipidosis (PLD) inducers (AID 1259344; active = well fitted curve in the direction sought with a large enough effect; an effect the other way counts as inactive or inconclusive). Put shortly: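 HepG2 cells on collagen I, attached 4 h at 37 C, were co-treated with compound and LipidTOX Red dye for 24 h at 37 C, then fixed with paraformaldehyde plus Hoechst 33342 and imaged by high-content microscopy for phospholipid accumulation.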
Experiment [12] in a line: qHTS assay to identify small molecule HDAC inhibitors (AID 1259364). Note: top concentration of the series differs between compounds; nearly all actives have a fitted effect of over 45% in size. Put shortly:
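Homogeneous cell-based luminescent assay of endogenous class I/II HDAC activity; HCT-116 cells, 2 h compound exposure, 30 min HDAC-Glo development at RT.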

A short description of experiment [13]: qHTS assay to identify small molecule HDAC inhibitors - cell viability counter screen (AID 1259365). In a few lines:
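Viability readout: CellTiter-Glo luminescence. Wild-type HCT-116 cells, 2hr compound treatment following overnight attachment at 37 C.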

Experiment [14] in a line: qHTS assay to identify small molecule antagonists of the sonic hedgehog signaling (Shh) pathway - cell viability counter screen (AID 1259367). Note: nearly all actives have a fitted effect of over 55% in size. Note: potency is the fitted concentration of half-maximal effect. Put shortly: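 NIH/3T3-derived Gli1-Luc reporter cells (2,000 per well) rested 4 hr at 37 C, then received DMSO compounds plus conditioned medium. After 23 hr of treatment, CellTiter-Fluor was added for 1 hr at 37C and fluorescence read.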

The nature of experiment [15]: qHTS assay to identify small molecule agonists of the sonic hedgehog signaling (Shh) pathway (AID 1259368; calls by dose curve;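 note: NIH/3T3-derived 3T3Gli1-Luc cells carrying a stable Gli1-driven firefly luciferase reporter; series mostly up to about 92 µM; nearly all actives have a fitted effect of over 15% in size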). In a few lines:
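Steps: seed 3T3 Gli1-Luc cells, incubate 4 hr at 37 C, pin-transfer compounds in DMSO alongside a positive control, incubate 24 hr, add luciferase detection reagent, wait 30 min at room temperature, read luminescence.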

A short description of experiment [16]: qHTS assay to identify small molecule antagonists of the sonic hedgehog signaling (Shh) pathway (AID 1259369; calls by dose curve; note: nearly all actives have a fitted effect of over 45% in size; note: potency is the fitted concentration of half-maximal effect). In a few lines:
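Inhibition of Shh signalling is measured as reduced Gli1-response-element firefly luciferase output in an NIH/3T3-derived stable reporter clone stimulated with conditioned medium for 24hr.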

A short description of experiment [17]: A CellTox Green Cytotoxicity Assay to monitor cytotoxicity in HEK293 cells - 8 hour (AID 1224884). Note: nearly all actives have a fitted effect of over 35% in size. Put shortly:
as §3

A short description of experiment [18]: qHTS RealTime-Glo MT Cell Viability Assay in HEK293 cells - 24 hour (AID 1224886). Note: nearly all actives have a fitted effect of over 50% in size. Note: potency is the fitted concentration of half-maximal effect. Put shortly: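 Assay medium contained NanoLuc luciferase plus cell-permeant prosubstrate, added with HEK293 cells at 600 cells/well. After 5 h at 37 C/5% CO2 compounds were added; plates stayed at 37 C for 40 h with serial luminescence reads.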
In experiment [19] the target is Androgen receptor (Homo sapiens) (UniProt P10275). As to the kind of experiment: qHTS assay to identify small molecule antagonists of the androgen receptor (AR) signaling pathway using the MDA cell line in the presence of 0.5 nM R1881 (AID 1259243). Note: nearly all actives have a fitted effect of over 50% in size. Note: potency is the fitted concentration of half-maximal effect. In a few lines:
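Steps: seed MDA-kb2 cells, incubate 5 hr at 37C; pin-transfer compounds in DMSO; add R1881 to 0.5 nM final; incubate 16 hr; add ONE-Glo, wait 30 min at room temperature; read luminescence.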

Experiment [20] is described as follows: qHTS assay to identify small molecule agonists of the sonic hedgehog signaling (Shh) pathway - cell viability counter screen (AID 1259366). Note: nearly all actives have a fitted effect of over 50% in size. Note: potency is the fitted concentration of half-maximal effect. In a few lines:
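Viability measured fluorometrically (CellTiter-Fluor, 1hr, 37C) in 3T3 Gli1-Luc reporter cells after 23hr compound exposure within a 24hr incubation at 37C/5% CO2.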

Androgen receptor (Homo sapiens), sequence (P10275 whole entry, looked up): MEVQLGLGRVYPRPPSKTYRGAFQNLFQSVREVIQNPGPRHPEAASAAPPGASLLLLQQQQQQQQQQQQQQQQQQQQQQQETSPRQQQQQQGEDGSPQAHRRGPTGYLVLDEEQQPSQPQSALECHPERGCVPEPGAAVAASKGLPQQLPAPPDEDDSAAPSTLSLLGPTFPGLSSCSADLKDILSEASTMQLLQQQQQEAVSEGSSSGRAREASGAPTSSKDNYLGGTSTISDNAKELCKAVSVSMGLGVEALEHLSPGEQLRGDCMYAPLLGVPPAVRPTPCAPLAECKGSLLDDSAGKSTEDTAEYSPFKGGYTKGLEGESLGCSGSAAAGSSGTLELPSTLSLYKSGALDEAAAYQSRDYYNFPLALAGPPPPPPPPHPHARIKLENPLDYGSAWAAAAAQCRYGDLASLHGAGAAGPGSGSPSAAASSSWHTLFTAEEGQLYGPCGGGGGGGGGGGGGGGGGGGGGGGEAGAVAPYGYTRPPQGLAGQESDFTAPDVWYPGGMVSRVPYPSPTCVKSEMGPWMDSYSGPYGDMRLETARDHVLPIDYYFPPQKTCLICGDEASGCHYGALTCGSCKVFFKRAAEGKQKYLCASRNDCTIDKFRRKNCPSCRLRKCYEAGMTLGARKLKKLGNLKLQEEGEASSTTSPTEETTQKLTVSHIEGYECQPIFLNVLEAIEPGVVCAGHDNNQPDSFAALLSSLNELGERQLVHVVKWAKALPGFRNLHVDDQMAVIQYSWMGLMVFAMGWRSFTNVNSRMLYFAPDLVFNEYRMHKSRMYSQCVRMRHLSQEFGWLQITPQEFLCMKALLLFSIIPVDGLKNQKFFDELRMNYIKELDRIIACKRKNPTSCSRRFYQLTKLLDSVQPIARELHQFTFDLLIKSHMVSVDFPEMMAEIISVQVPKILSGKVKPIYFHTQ
Estrogen receptor (Homo sapiens), sequence (P03372 whole entry, looked up): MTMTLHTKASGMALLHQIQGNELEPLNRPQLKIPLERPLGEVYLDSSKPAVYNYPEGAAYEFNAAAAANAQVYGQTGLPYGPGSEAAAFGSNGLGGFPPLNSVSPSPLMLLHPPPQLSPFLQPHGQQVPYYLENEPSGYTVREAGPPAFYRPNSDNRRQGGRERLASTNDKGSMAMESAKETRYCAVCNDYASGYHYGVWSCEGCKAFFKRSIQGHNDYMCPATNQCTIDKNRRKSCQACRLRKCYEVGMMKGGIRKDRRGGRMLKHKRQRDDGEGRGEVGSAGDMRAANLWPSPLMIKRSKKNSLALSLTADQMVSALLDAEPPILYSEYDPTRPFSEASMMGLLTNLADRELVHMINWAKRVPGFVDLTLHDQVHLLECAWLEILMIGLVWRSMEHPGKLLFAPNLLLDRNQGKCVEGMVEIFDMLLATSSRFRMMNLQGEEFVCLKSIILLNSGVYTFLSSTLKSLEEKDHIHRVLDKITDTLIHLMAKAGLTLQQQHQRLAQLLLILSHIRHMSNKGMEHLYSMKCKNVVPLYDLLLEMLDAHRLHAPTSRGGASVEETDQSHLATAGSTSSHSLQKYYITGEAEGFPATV

Turning to `S=P(N1CC1)(N1CC1)N1CC1`, the Potency result in experiment [1], in experiment [2], in experiment [3], in experiment [4], in [5] and in [6] was “inactive” throughout. The Potency result in experiment [7], in experiment [8], in experiment [9], in experiment [10], in experiment [11] and in experiment [12] was “inactive” in each case. Also, the Potency result in [13] and in [15] was “inactive” throughout. Besides, the Potency in [14] is 57.4 µM (active); in experiment [16] it was 22.9 µM (active).

`CCCC(=O)OCC(COC(=O)CCC)OC(=O)CCC`: the Potency entry in experiment [1], in experiment [17], in experiment [3], in experiment [18], in experiment [4] and in experiment [5] was “inactive” throughout. In addition, the Potency result in experiment [6], in experiment [7], in experiment [8], in experiment [9], in [19] and in experiment [10] was “inactive” throughout. Further, the Potency entry in [12], in experiment [13], in [20], in [14], in experiment [15] and in experiment [16] was “inactive” in each case.

As for `C#CC(O)CCC` (stereo not drawn), the Potency result in [1], in experiment [2], in experiment [3], in experiment [18], in [4] and in [5] was “inactive” in each case. Besides, the Potency entry in [6], in experiment [7], in [8], in experiment [19], in experiment [10] and in experiment [13] was “inactive” in each case. Besides, the Potency entry in experiment [15] is “inactive”.

For `O=Cc1ccc(F)cc1`, the Potency result in experiment [1], in experiment [2], in [3], in [18], in experiment [4] and in experiment [5] was “inactive” each time. For the same compound, the Potency result in experiment [6], in [8], in experiment [9], in experiment [19], in experiment [10] and in experiment [20] was “inactive” each time. Also, the Potency entry in [14], in experiment [15] and in experiment [16] was “inactive” throughout.

Regarding `O=C(O)CCCCCCC(=O)O`, the Potency entry in experiment [1], in experiment [2], in experiment [3], in [18], in [4] and in experiment [5] was “inactive” in each case. Further, the Potency entry in experiment [6], in experiment [8], in experiment [9], in experiment [20], in experiment [14] and in experiment [15] was “inactive” in each case. Further, in experiment [16], the Potency entry is “inactive”.

With `Cc1cccc(N(C)C)c1`, the Potency result in experiment [1], in experiment [17], in experiment [3], in experiment [18], in [4] and in experiment [5] was “inactive” each time. The Potency entry in experiment [6], in experiment [7], in experiment [8], in experiment [9], in [19] and in experiment [10] was “inactive” throughout. Also, the Potency result in experiment [12], in experiment [13], in [20], in experiment [15] and in experiment [16] was “inactive” throughout.

As for `C/C=C/C=N/NC(=O)c1ccncc1`, the Potency entry in experiment [1], in experiment [2], in [3], in experiment [4], in experiment [6] and in [7] was “inactive” throughout. Also, the Potency result in experiment [8], in [9], in experiment [12], in [13], in experiment [15] and in experiment [16] was “inactive” in each case. The Potency in experiment [14] is 26.6 µM (active).

For the compound `Cn1cnc2ncnc(N)c21`, the Potency result in [1], in [2], in experiment [3], in experiment [18], in experiment [4] and in experiment [5] was “inactive” in each case. The Potency result in experiment [6], in experiment [7], in [8], in experiment [9], in experiment [10] and in experiment [13] was “inactive” throughout. Also, the Potency entry in [20], in experiment [14], in experiment [15] and in [16] was “inactive” in each case.

`CS(C)(=O)=O`: the Potency entry in [1], in [2], in [3], in [18], in [4] and in experiment [6] was “inactive” throughout. Moreover, the Potency result in experiment [7], in experiment [8], in experiment [9], in experiment [10], in [12] and in [13] was “inactive” in each case. The Potency result in [14] and in experiment [15] was “inactive” each time.

On to `C=C1C(C)(C)[C@@]2(Cl)C(Cl)[C@]1(Cl)C(Cl)(Cl)C2(Cl)Cl` (stereo partly drawn), for which the Potency result in [1], in experiment [6], in [8], in [9], in experiment [10] and in [12] was “inactive” in each case. Further, the Potency entry in [13], in [14] and in [15] was “inactive” each time. The Potency in experiment [2] was 53.9 µM (active); in experiment [4], 53.9 µM (active); in experiment [19], 60 µM (active); in [16], 21.3 µM (active).

`C[Si](C)(C)Cl`: the Potency entry in [1], in experiment [17], in experiment [3], in experiment [18], in [4] and in experiment [5] was “inactive” throughout. The Potency entry in experiment [6], in experiment [7], in [8], in experiment [9], in [19] and in experiment [10] was “inactive” in each case. Also, the Potency result in [12], in experiment [13], in experiment [20], in experiment [14], in experiment [15] and in experiment [16] was “inactive” each time.

Regarding `O=C1c2c(O)ccc(O)c2C(=O)c2c(NCCNCCO)ccc(NCCNCCO)c21`, the Potency result in experiment [1], in experiment [2], in experiment [5], in experiment [6], in [7] and in experiment [12] was “inactive” each time. The Potency entry in experiment [13] and in [15] was “inactive” throughout. Also, the Potency in [3] was 19 µM (active); in experiment [18], 0.0601 µM (active); in experiment [9] it was 21.1 µM (active); in experiment [20], 21.1 µM (active); in experiment [14] it was 23.7 µM (active); in experiment [16], 0.0473 µM (active).

For `Cc1ccc2ccc3cccc4ccc1c2c34`, the Potency result in experiment [1], in experiment [2], in [3], in experiment [4], in experiment [5] and in experiment [6] was “inactive” in each case. Further, the Potency result in [7], in experiment [9], in experiment [10], in experiment [12], in experiment [13] and in experiment [14] was “inactive” each time. In addition, the Potency entry in experiment [15] and in experiment [16] was “inactive” in each case.

As to `CC(=O)OC(OC(C)=O)c1ccc([N+](=O)[O-])o1`, the Potency result in [1], in [6] and in experiment [7] was “inactive” each time. Moreover, the Potency is 55.9 µM (active) in [2]; 44.4 µM (active) in [18]; 39.6 µM (active) in experiment [4]; 55.4 µM (active) in [8]; 24.8 µM (active) in experiment [14]; 8.78 µM (active) in experiment [16].

In the case of `O=C(O)c1cccc(Cl)n1`, the Potency entry in experiment [1], in experiment [2], in experiment [3], in [18], in experiment [4] and in experiment [6] was “inactive” in each case. The Potency entry in [7], in [8], in experiment [9], in experiment [19], in [10] and in experiment [12] was “inactive” in each case. Also, the Potency result in experiment [13] and in [15] was “inactive” throughout. For the same compound, the Potency in experiment [16] is 30.6 µM (active).
